Test results: PubChem BioAssay
The source made the active and inactive calls.

experiment: growth modulation of vineyard yeast isolate – strain RM11-1a, OD600, basal, 24 h, primary screen (AID 1177);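 note: cultures grown under basal conditions with no added stressor; test concentration not given here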; details: S. cerevisiae RM11-1a growth, OD600, 24 h; higher = more signal, called active from +8 up or from −8 down

z-score, inactive:
CN1C(=O)C2C=CC(C(O)c3cccc4ccccc34)N(N3CCCCC3)C2C1=O (stereo not drawn) -0.334, C=CCOC(=O)[C@H]1[C@@H]2C(=O)O[C@@H](c3ccccc3)[C@@H](c3ccccc3)N2[C@@H](c2ccc(OCCOC(=O)[C@@H]3C[C@@H]4C(=O)N5CCC[C@H]5C(=O)N4[C@@H]3c3ccc(O)cc3)cc2)[C@]12C(=O)Nc1ccc(I)cc12 1.08, O=C1C2C=CC(C(O)c3ccccc3)N(Nc3ccccc3F)C2C(=O)N1c1ccccc1 (stereo not drawn) 0.0428, CN(C)c1ccc(C(O)C2C=CC3C(=O)N(c4ccccc4)C(=O)C3N2Nc2ccc([N+](=O)[O-])cc2)cc1 (stereo not drawn) 0.706, [N-]=[N+]=NCc1ccccc1[C@H]1OC(c2ccc(OCCCO)cc2)=N[C@@]1(CCS(=O)(=O)c1ccccc1)C(=O)N1CCCCC1 1.77, C=CCOC(=O)[C@H]1[C@@H]2C(=O)O[C@@H](c3ccccc3)[C@@H](c3ccccc3)N2[C@@H](c2ccc(OCCOC(=O)[C@@H]3C[C@@H]4C(=O)N[C@@H](CCCCNC(C)=O)C(=O)N4[C@@H]3c3ccc(O)cc3)cc2)[C@]12C(=O)Nc1ccc(I)cc12 0.925, COc1cc2c(cc1OC)CN(C(=O)[C@@H]1[C@H]3C(=O)O[C@H](c4ccccc4)[C@H](c4ccccc4)N3[C@H](c3ccc(OCCO)cc3)[C@@]13C(=O)Nc1ccc(C#CC4(O)CCCCCC4)cc13)CC2 2.82, C=C(/C(=C/C[C@H](OC(C)=O)c1ccccc1OCCO)c1cc(C(=O)OC)ccc1OC)C(C)C -0.0703, CCOC(=O)C[C@H]1[C@H](OC(=O)c2cc3ccccc3oc2=O)[C@@H](NC(=O)c2ccc(-c3ccccc3)cc2)c2cc(OCCCO)ccc2N1C(=O)c1ccc2ccccc2n1 1.54, CN(C)CCCCNC(=O)[C@@H]1C[C@@H]2C(=O)N[C@@H](Cc3ccccc3)C(=O)N2[C@@H]1c1cccc(OCCO)c1 -3.29, COc1ccc([Si](C)(C)[C@@H]2[C@@H](CCO)O[C@]3(C(=O)N(Cc4ccc(N5CCCCC5=O)cc4)c4ccccc43)[C@H]2C)cc1 2.69, COCCOC(=O)N1C(=O)[C@@]2(c3cc(C#CC4=CCCCC4)ccc31)[C@H](c1ccccc1OCCO)N1[C@H](c3ccccc3)[C@H](c3ccccc3)OC(=O)[C@H]1[C@@H]2C(=O)Nc1nc2ccccc2s1 1.12, CCCCC(=C=CC[C@@H](O)c1ccccc1OCCO)C[C@@H](O)COCc1ccccc1 -2.79, Cc1ccc(S[C@]2(C(=O)NCC(F)(F)F)CC(=O)N(Cc3ccccc3)[C@@H]2c2ccc(CO)cc2I)cc1 -1.55, O=C(NCC(F)(F)F)[C@@H]1c2ccccc2C(=O)N(Cc2cc(F)cc(C(F)(F)F)c2)[C@H]1c1ccc(CO)cc1 0.933, C=C(CCCC)/C(=C/C[C@@H](OC(=O)c1ccncc1)c1ccccc1OCCO)c1cnc2ccccc2c1 -0.592, [N-]=[N+]=Nc1ccccc1C[C@]1(C(=O)N2CCOCC2)N=C(c2ccc(OCCCO)cc2)O[C@H]1c1ccccc1 1.05, CCCNC(=O)[C@@H]1c2ccccc2C(=O)N(C(C)C)[C@H]1c1ccc(CO)cc1 0.846, O=C1O[C@H](c2ccccc2)[C@H](c2ccccc2)N2[C@H]1[C@@H](C(=O)Nc1nc3ccccc3s1)[C@]1(C(=O)Nc3ccc(C#CC4(O)CCCCCC4)cc31)[C@H]2c1ccccc1OCCO 2.74, O=C1OCC=C[C@H]2OC34C=CCN(Cn5nnc6ccccc65)C(=O)[C@H]3N(CCCO)C(=O)[C@@H]4[C@@H]12 (stereo partly drawn) -0.0325, COC(=O)[C@@]1(Cc2ccccc2)[C@H]2c3cc(C(=O)N(C)C)n(Cc4c(CO)[nH]cc(C)c4=O)c3C[C@H]2CN1C(=O)c1ccccc1 1.24, COC(=O)[C@@]1(Cc2ccc(OC)cc2)[C@H]2c3cc(C(=O)N(C)C)n(Cc4ccc(Cl)c(C(F)(F)F)c4)c3C[C@H]2CN1C(=O)c1ccccc1 0.673, C=CCNC(=O)[C@H]1[C@@H]2C(=O)O[C@@H](c3ccccc3)[C@@H](c3ccccc3)N2[C@@H](c2ccc(O)cc2)[C@]12C(=O)N(C(=O)OCCOC)c1ccccc12 0.931
